Key:
Assay in all cases: DAPPL (digital affinity profiling via proximity ligation, sequencing); 10 mM Tris-HCl pH 7.5, 50 mM NaCl, 1 mM DTT, 4% glycerol, room temperature, 30 min; GST-TFs on glutathione beads, 16-mer random dsDNA library, 0.1% formaldehyde crosslink after washing; high values mean tight binding
Conditions in all cases: protein: recombinant; tags: N-terminal GST; dsDNA, one strand shown
FLI1 = target: T1, FLI1 (Homo sapiens, UniProt Q01543 1-452)
T1 sequence: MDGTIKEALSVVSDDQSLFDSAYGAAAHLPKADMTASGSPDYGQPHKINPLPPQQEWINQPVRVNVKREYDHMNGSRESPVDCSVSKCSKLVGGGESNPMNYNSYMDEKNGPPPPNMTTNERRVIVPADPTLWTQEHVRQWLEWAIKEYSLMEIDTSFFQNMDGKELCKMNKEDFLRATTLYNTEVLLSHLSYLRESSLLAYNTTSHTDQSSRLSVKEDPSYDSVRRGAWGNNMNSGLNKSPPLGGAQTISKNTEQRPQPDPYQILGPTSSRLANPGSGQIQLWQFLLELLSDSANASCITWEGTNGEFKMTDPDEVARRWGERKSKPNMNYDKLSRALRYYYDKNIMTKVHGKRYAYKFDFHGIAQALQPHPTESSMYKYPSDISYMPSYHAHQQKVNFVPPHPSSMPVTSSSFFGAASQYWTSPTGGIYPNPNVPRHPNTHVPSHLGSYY
How it was run: (§1)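 The binding signal reported is, for every hexamer, its read frequency for a factor over its read frequency for the tag-only sample. Reads came from pools of yeast-expressed, GST-fused human transcription factors on glutathione beads, barcoded with DNA and mixed with that sample, which were incubated with 200 nmole of a random double-stranded 16-mer DNA library in Tris/NaCl/DTT/glycerol buffer at room temperature for 30 min. After washing, the pools were crosslinked with 0.1% formaldehyde, proximity-ligated with BsaI/T4 ligase for 1 h at 37 °C, PCR-amplified and sequenced on an Illumina NextSeq500.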

ELK1 = target: T2, ELK1 (Homo sapiens, UniProt P19419 1-428)
T2 sequence: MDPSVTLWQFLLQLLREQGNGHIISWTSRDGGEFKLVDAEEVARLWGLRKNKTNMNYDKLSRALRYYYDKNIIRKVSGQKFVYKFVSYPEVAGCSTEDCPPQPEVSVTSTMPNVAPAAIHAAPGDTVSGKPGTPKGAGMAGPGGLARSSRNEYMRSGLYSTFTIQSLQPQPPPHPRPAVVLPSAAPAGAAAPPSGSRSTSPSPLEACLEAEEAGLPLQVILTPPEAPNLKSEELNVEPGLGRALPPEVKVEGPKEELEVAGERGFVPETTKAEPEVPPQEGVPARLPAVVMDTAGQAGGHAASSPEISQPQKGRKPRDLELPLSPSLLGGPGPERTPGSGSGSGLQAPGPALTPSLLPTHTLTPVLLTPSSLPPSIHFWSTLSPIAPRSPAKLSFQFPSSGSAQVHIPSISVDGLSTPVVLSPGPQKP
How it was run: as §1

GABPA = target: T3, GABPA (Homo sapiens, UniProt Q06546 1-454)
T3 sequence: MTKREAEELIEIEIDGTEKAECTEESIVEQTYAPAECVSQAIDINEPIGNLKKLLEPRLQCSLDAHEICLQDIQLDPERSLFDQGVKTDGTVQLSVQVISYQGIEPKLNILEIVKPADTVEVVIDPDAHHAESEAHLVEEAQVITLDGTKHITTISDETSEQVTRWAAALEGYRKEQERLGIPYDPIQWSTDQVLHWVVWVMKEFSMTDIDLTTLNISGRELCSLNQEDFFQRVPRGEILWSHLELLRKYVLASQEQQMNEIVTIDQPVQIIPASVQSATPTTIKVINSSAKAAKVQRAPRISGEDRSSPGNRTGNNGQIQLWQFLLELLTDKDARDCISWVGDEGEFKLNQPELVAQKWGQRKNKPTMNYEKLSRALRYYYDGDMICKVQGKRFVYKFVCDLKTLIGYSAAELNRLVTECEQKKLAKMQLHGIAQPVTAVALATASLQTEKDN
How it was run: as §1

ERG = target: T4, ERG (Homo sapiens, UniProt P11308 1-479)
T4 sequence: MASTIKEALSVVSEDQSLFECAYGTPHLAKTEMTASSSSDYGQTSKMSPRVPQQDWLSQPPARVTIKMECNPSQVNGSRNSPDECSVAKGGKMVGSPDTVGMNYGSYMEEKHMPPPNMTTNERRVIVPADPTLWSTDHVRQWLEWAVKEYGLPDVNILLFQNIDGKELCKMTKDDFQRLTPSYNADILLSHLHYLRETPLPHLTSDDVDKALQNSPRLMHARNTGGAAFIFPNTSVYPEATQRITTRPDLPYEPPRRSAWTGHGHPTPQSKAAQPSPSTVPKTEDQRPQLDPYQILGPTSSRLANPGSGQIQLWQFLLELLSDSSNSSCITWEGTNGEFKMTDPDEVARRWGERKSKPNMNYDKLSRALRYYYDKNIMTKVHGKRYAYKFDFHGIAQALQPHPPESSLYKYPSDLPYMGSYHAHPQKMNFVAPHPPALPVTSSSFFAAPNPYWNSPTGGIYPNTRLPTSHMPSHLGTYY
How it was run: as §1

ELF1 = ELF1 (Homo sapiens, UniProt P32519 1-619)
How it was run: as §1

EHF = target: T5, EHF (Homo sapiens, UniProt Q9NZC4 1-300)
T5 sequence: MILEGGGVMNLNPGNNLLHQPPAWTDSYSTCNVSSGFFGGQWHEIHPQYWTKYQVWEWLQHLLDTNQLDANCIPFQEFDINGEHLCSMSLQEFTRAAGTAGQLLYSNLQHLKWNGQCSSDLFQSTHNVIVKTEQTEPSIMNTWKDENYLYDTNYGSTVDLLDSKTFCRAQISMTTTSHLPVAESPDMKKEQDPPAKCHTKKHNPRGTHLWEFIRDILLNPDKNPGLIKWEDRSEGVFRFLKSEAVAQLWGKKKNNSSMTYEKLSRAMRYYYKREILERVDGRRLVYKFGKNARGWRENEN
How it was run: as §1

SPI1 = SPI1 (Homo sapiens, UniProt P17947 1-270)
How it was run: as §1

SPIB = SPIB (Homo sapiens, UniProt Q01892 1-262)
How it was run: as §1

ELK3 = target: T6, ELK3 (Homo sapiens, UniProt P41970 1-407)
T6 sequence: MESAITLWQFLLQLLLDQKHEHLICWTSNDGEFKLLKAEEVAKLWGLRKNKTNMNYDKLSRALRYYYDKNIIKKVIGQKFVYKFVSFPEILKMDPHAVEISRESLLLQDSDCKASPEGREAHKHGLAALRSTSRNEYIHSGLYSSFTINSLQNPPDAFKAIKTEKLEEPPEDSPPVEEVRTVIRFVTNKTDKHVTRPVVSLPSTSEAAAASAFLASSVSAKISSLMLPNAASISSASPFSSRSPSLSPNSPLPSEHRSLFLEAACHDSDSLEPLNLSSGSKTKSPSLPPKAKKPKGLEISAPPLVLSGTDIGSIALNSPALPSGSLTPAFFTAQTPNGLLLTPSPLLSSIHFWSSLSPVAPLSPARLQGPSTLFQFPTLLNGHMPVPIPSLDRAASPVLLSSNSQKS
How it was run: as §1

ELF1, sequence (P32519 whole entry): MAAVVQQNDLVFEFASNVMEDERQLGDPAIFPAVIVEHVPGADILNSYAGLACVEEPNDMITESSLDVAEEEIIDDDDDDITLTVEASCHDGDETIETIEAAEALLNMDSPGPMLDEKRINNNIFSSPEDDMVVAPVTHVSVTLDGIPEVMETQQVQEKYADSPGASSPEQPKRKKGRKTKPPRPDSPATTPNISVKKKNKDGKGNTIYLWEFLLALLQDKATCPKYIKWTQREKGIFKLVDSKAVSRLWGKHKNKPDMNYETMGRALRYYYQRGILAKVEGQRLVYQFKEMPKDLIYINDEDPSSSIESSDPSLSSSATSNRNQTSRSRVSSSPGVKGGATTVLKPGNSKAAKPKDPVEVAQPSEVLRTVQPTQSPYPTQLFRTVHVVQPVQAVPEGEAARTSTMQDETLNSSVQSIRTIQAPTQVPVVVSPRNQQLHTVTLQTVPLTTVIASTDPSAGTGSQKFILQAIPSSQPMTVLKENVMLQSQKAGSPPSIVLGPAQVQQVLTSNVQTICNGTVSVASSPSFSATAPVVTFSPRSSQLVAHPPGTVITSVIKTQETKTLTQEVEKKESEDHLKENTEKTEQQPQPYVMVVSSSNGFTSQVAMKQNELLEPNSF
SPIB, sequence (Q01892 whole entry): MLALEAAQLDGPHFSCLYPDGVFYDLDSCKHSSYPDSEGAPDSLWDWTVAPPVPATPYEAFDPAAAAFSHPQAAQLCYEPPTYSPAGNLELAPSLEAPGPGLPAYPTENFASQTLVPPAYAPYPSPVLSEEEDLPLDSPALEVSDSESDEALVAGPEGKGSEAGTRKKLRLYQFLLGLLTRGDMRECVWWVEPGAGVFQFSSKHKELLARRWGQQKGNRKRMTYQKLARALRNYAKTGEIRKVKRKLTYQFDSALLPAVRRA

GGAAAT
binding signal (FLI1): 2.51 fold enrichment (6-mer frequency, TF over GST control)
binding signal (ELK1): 2.64 fold enrichment (6-mer frequency, TF over GST control)
binding signal (GABPA): 2.39 fold enrichment (6-mer frequency, TF over GST control)
binding signal (ERG): 3.22 fold enrichment (6-mer frequency, TF over GST control)
binding signal (ELF1): 2.39 fold enrichment (6-mer frequency, TF over GST control)
binding signal (EHF): 3.06 fold enrichment (6-mer frequency, TF over GST control)
binding signal (SPI1): 2.6 fold enrichment (6-mer frequency, TF over GST control)
binding signal (SPIB): 2.88 fold enrichment (6-mer frequency, TF over GST control)
binding signal (ELK3): 2.69 fold enrichment (6-mer frequency, TF over GST control)

Reference: article PMC7862700, “An all-to-all approach to the identification of sequence-specific readers for epigenetic DNA modifications on cytosine”
